Assay outcomes as filed in PubChem BioAssay.
Most compounds without a hit are left out; they make up all but 8.7% or so of the library.
Pf growth 96h = P. falciparum growth inhibition at 96 hours; Potency, µM (titrated, usually from 28.7 µM), for inactives: at the top dose activity change, negative = inhibition, hits mostly inhibitors; P. falciparum luciferase reporter growth, 96 h; 320,000 compounds, 6.9% hits
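Readout is luminescence from an integrated firefly luciferase in P. falciparum. Red cells, 2% hematocrit and 0.05% parasitemia final, were cultured with compound through two parasite generations (96 hours) at 37 C, 5% CO2.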
Pf growth 48h = inhibits P. falciparum growth in the first generation, 48 h; P. falciparum luciferase growth in erythrocytes, 48 h; Potency, µM (titrated, usually from 28.7 µM), for inactives: at the highest dose activity change, negative = inhibition, usual class: inhibitors; AID 504832; 310,000 compounds, 5.9% hits
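Luciferase-expressing parasites in RBCs, 2% Hct / 0.1% parasitemia final; RPMI 1640 + 0.5% Albumax; 37 C, 5% CO2, one generation; luminescence read-out, lower signal = inhibition.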
Vaccinia mCherry = vaccinia inhibition (mCherry reporter); Vaccinia virus mCherry reporter infection, fluorescence; Potency, µM (highest dose often 36.5 µM), inactives show at the top dose activity change, negative = inhibition, hits mostly inhibitors; 310,000 compounds, 0.63% hits; calls by dose curve; tested in A549 cells; also: nearly all actives have a fitted effect of over 35% in size
VACV Venus inh = inhibitors of vaccinia virus (Venus reporter); Vaccinia virus Venus reporter expression, fluorescence; Potency, µM (series often up to 36.5 µM), inactives show at the highest dose activity change, negative = inhibition, most hits filed as inhibitors; 330,000 compounds, 0.46% hits; calls by dose curve; tested in A549 cells; also: nearly all actives have a fitted effect of over 30% in size
AMA1 RON2 block = AMA1-RON2 (P. falciparum) interaction inhibition. AlphaScreen AMA1-biotinylated RON2 peptide binding. Potency, µM (doses to about 58.2 µM), for inactives: at the highest dose activity change, negative = inhibition, most hits filed as inhibitors. 360,000 compounds, 0.2% hits;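 also: 0% = vehicle wells and -100% = peptide control; nearly all actives have a fitted effect of over 45% in size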
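AMA1 (3D7) with his tag at 25 nM final met compounds first, then biotinylated RON2 peptide at 25 nM; detection used donor plus acceptor beads, 10 µg/mL apiece, read by AlphaScreen after 30 min at room temperature.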
An asterisk follows results filed as active; i = inactive; u = inconclusive; x = not tested or not shown; [ ] = another dose, or the depositor's remark. Unless noted, calls follow the shape of the dose curve; as a rule, active = well fitted curve in the direction sought with a large enough effect; inconclusive = small, poorly fitted or top-dose-only effect, or another doubt; inactive = no such curve, though single readings can be large; an effect the other way counts as inactive or inconclusive. Unless noted, % is scaled to controls: 0 for no effect and ±100 for the full control effect; potency is read from the fitted curve at half-maximal effect.

SMILES	Pf growth 96h	Pf growth 48h	Vaccinia mCherry	VACV Venus inh	AMA1 RON2 block
O=C(c1cc(-c2ccccc2Cl)nc2ccccc12)N1CCOCC1	0.37µM*	-7%	-3%	-27%	3%
COc1ccccc1Nc1nn2c(=O)c3ccc(C(=O)NC4CCC(C)CC4)cc3nc2s1 (configuration not stated)	x	x	-4%	-5%	x
COc1cc2c(cc1OC)C(c1cc3cc4c(cc3[nH]c1=O)OCO4)N(C(=O)C1CC1)CC2 (configuration not stated)	18%	13µM*	-19%	-12%	-14%
Cc1nn2c(NCCCN(C)C)c3c(nc2c1-c1ccccc1)CCCC3	8.3µM*	15µM*	-21%[7.34 µM]	-8%[7.34 µM]	-16%
Cc1cc(C)c2oc(C(=O)N(Cc3ccccc3)c3ccccn3)cc(=O)c2c1	u	12µM*	4%	20%	-4%
COc1ccccc1-n1cc(CN2CCC3(CCC(CNC(=O)c4ccccc4)O3)CC2)cn1 (configuration not stated)	x	x	i	1%	x
CCc1ccc(S(=O)(=O)c2cn(C)c3cc(N4CCC(C)CC4)c(F)cc3c2=O)cc1	x	x	-10%	-13%	x
CN(C)CCNC(=O)c1cccc2nc3c(ccc4ccccc43)nc12	x	x	u	11µM*	-1%
COc1cc2c(cc1NC(=O)C(C)Sc1cccc[n+]1[O-])oc1ccccc12 (configuration not stated)	173%	202%	-7%	-21%	22%
Cc1ccc(NC(=S)NC2CC3CCCC(C2)N3Cc2cccs2)cc1 (configuration not stated)	-26%	u	-19%	u	-1%
CCC1CN(CC(=O)NC(c2ccccn2)C(F)(F)F)Cc2cc(OC)ccc2O1 (configuration not stated)	x	x	-12%	4%	x
Cc1nn(C(=O)c2cccc(F)c2)c(C)c1S(=O)(=O)N1CCOCC1	x	x	-7%	-8%	x
COc1ccc(-c2noc(-c3ccccc3F)n2)cc1	9.3µM*	x	-14%	-15%	33%
Cc1cccc(CNS(=O)(=O)c2csc(C(N)=O)c2)c1	-10%	-17%	-11%	-3%	-1%
CCCCN(CCCC)CC(O)COc1ccc(Br)cc1 (configuration not stated)	3.3µM*	3.7µM*	-10%	-2%	2%
Cc1cc(NS(=O)(=O)c2ccc(NC(=O)c3c(F)c(F)c(F)c(F)c3F)cc2)nc(C)n1	u	-15%	28µM*	u	-14%
Cc1nn(Cc2c(Cl)cccc2Cl)c(C)c1NC(=O)c1cnn2c(C(F)F)cc(-c3ccccc3)nc12	2.6µM*	u	-21%	-16%	4%
O=C(Nc1ccc(S(=O)(=O)NC2=NCCCCC2)cc1)c1ccc([N+](=O)[O-])s1	13µM*	10µM*	13µM*	11µM*	-1%
COc1ccc(NC(=O)c2sc3cc(C(F)(F)F)cnc3c2-c2cccs2)cc1	12µM*	x	x	-15%	11%
O=C([C@@H]1C[C@@H](Sc2nc3ccccc3[nH]2)CN1Cc1ccc(C(F)(F)F)cc1)N1CCN(c2ccccc2F)CC1	x	x	-5%	0%	x
O=C(c1cnn(Cc2ccccc2)c1)N1CCN(S(=O)(=O)/C=C/c2ccccc2)CC1	-29%	u	x	x	3%
COc1ccc(C(=O)NCC(c2ccc3c(c2)OCO3)N2CCN(c3ccc(OC)cc3)CC2)cc1 (configuration not stated)	2.6µM*	u	-23%	-18%	0%
COc1ccccc1/C=C/C1(C(=O)NC2CCCC2)CC(=O)N1c1ccc(F)cc1 (configuration not stated)	32%	10µM*	x	x	42%
CCOC(=O)c1c(C)oc2ncnc(N3CCN(c4ccccc4F)CC3)c12	x	x	-8%	2%	x
O=C(c1cnn2c(C(F)(F)F)cc(-c3cccs3)nc12)N1CCN(Cc2ccccc2)CC1	u	2.3µM*	x	u	-2%
SMILES	Pf growth 96h	Pf growth 48h	Vaccinia mCherry	VACV Venus inh	AMA1 RON2 block
COc1cc(/C=N/NC(=O)c2ccc(O)cc2)ccc1OCC(=O)Nc1cccc([N+](=O)[O-])c1	10µM*	22%	x	x	-12%
Cc1cccc(N2CCN(C(=O)C3CCN(c4nnc(-n5cccc5)s4)CC3)CC2C)c1 (configuration not stated)	u	13µM*	-13%	-7%	-11%
Nc1ccc2oc(-c3ccccc3Cl)cc(=O)c2c1O	210%	229%	0.79µM*	0.89µM*	-4%
Cc1cc(N2CCN(c3ccccc3Cl)CC2)n2cc(-c3ccccc3)nc2n1	u	u	x	x	-8%
Cc1ccc(C(=O)c2oc3ccccc3c2NC(=O)c2nc(S(C)(=O)=O)ncc2Cl)cc1F	x	x	-14%	-13%	x
CSc1ncc(C(=O)NCc2ccc(C)cc2)c(-c2ccccc2)n1	x	x	-9%	0%	x
N#Cc1c(NC(=O)c2cc3nc(-c4ccc(Br)cc4)cc(C(F)(F)F)n3n2)sc2c1CCCC2	x	x	-11%	-8%	x
CCN1C(=O)[C@H]2[C@@H](c3ccc(-c4ccc(F)cc4)c(OC)c3)N[C@@](CC(C)C)(C(=O)OC)[C@H]2C1=O	2.6µM*	2.3µM*	x	x	x
COc1ccc(S(=O)(=O)N2CCN(C(=O)c3ccc(C)o3)CC2)cc1	u	u	-20%	-27%	5%
O=C(NCC(=O)N(c1ccc2c(c1)OCO2)C(C(=O)NC1CCCC1)c1ccncc1)c1ccco1 (configuration not stated)	-13%	17%	-12%	-4%	40µM*
CN(C)C(=O)c1ccc(NC(=O)CSc2nnc(-c3ccc4c(c3)OCO4)o2)cc1	u	1%	-11%	-9%	-3%
Cc1ccnc2c(Cl)c(Cl)ccc12	x	x	-7%	-25%	x
O=C(Nc1c(C(=O)N2CCOCC2)oc2ccccc12)c1cccc([N+](=O)[O-])c1	13µM*	-4%	u	-15%	-5%
COc1ccc(C(=O)CSc2nc3ccccc3n2CC(=O)c2ccccc2)cc1	0%	u	-20%	-18%	-6%
Cc1cccc2c(N3CCCC3)nc(CNS(=O)(=O)c3ccc4ccccc4c3)nc12	x	x	-13%	8%	x
CCN1CCCC1CNC(=O)c1cnn(-c2nccc(-c3cccs3)n2)c1C1CC1 (configuration not stated)	x	x	-9%	-6%	x
O=C(NC1CCCCC1)C1CN(S(=O)(=O)c2ccccc2)CCN1S(=O)(=O)c1ccccc1 (configuration not stated)	12µM*	-9%	x	x	-1%
CCN(CC)S(=O)(=O)c1ccc2c(c1)c(=O)c(C(=O)N1CCN(c3ccccn3)CC1)cn2C	0.52µM*	-7%	x	x	11%
CCCCc1ccc(NC(=O)COC(=O)c2ccccc2OCC(=O)Nc2ccc(Br)cc2)cc1	x	x	-13%	-16%	x
COc1ccc(S(=O)(=O)NCc2ccc3c(c2)CCN3C(C)=O)cc1OC	x	x	-4%	-6%	x
